# Results: PubChem BioAssay (NCATS)
# Several values for one entry are separate records, joined by “and”; a condition that tells them apart may be missing. Equal entries are not always repeated. Results filed as inconclusive are left out. A call without a number means that no potency is given here. Activity calls are given as the source filed them. The call rests on the fitted dose curve; in most records, active means well fitted curve in the direction sought with a large enough effect; inconclusive means small, poorly fitted or top-dose-only effect, or another doubt; inactive means no such curve, though single readings can be large; an effect the other way counts as inactive or inconclusive.
# Experiments:
# [1] = qHTS of pediatric cancer cell lines to identify multiple opportunities for drug repurposing: Primary screen for BT-12 cells (AID 1347101); further: nearly all actives have a fitted effect of over 25% in size
# Method in brief: (§1)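 Cells (500-1,000/well) rested 5 h, then received compounds for 48 h; metabolically active cells were measured by CellTiter-Glo luminescence. Final concentrations spanned up to 46 µM (MIPE, 11-point) or 0.59 nM-46 µM (NPC, 8-point) in primary screens, 11-point in follow-ups.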
# [2] = qHTS of pediatric cancer cell lines to identify multiple opportunities for drug repurposing: Primary screen for Rh18 cells (AID 1347102); further: nearly all actives have a fitted effect of over 65% in size
# Method in brief: as §1
# [3] = qHTS of pediatric cancer cell lines to identify multiple opportunities for drug repurposing: Primary screen for OHS-50 cells (AID 1347103); further: nearly all actives have a fitted effect of over 40% in size
# Method in brief: as §1
# [4] = qHTS of pediatric cancer cell lines to identify multiple opportunities for drug repurposing: Primary screen for MG 63 (6-TG R) cells (AID 1347105); further: nearly all actives have a fitted effect of over 50% in size
# Method in brief: (§2)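 Cells seeded at 500-1,000 cells/well in growth media, rested 5 hours at 37 degrees C, 5% CO2, then dosed; MIPE compounds at 11-point (from 0.78 nM) and NPC at 8-point (from 0.59 nM) final concentrations. Viability by CellTiter-Glo luminescence after 48 hours.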
# [5] = qHTS of pediatric cancer cell lines to identify multiple opportunities for drug repurposing: Primary screen for control Hh wild type fibroblast cells (AID 1347106); further: nearly all actives have a fitted effect of over 55% in size
# Method in brief: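 Cells (500-1,000/well) in growth media were settled 5 h at 37 degrees C, then given compounds for 48 h. Viability was read as CellTiter-Glo luminescence. Primary runs used MIPE at 11 points (0.78 nM-46 µM) and NPC at 8 points (0.59 nM-46 µM); follow-ups used 11 points.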
# [6] = qHTS of pediatric cancer cell lines to identify multiple opportunities for drug repurposing: Primary screen for Rh30 cells (AID 1347107); further: nearly all actives have a fitted effect of over 75% in size
# Method in brief: as §1
# [7] = qHTS of pediatric cancer cell lines to identify multiple opportunities for drug repurposing: Primary screen for Rh41 cells (AID 1347108); further: nearly all actives have a fitted effect of over 70% in size
# Method in brief: as §2
# [8] = qHTS of pediatric cancer cell lines to identify multiple opportunities for drug repurposing: Primary screen for RD cells (AID 1347104); further: nearly all actives have a fitted effect of over 55% in size
# Method in brief: as §2
# [9] = qHTS of pediatric cancer cell lines to identify multiple opportunities for drug repurposing: Confirmatory screen for NB1643 cells (AID 1347109); further: nearly all actives have a fitted effect of over 45% in size
# Method in brief: as §1
# [10] = qHTS of pediatric cancer cell lines to identify multiple opportunities for drug repurposing: Confirmatory screen for A673 cells (AID 1347110);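 further: cells exposed to compound for 48 h before the viability read; nearly all actives have a fitted effect of over 65% in size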
# Method in brief: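 A673 cells seeded at 500-1,000 cells/well, rested 5 h, then dosed; primary MIPE 11-point (0.78 nM to 46 µM), NPC (0.59 nM to 46 µM); confirmatory 11-point. CellTiter-Glo luminescence after 48 h.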
# Potency means the concentration at half of the fitted maximal effect.
SMILES,Potency [1],Potency [2],Potency [3],Potency [4],Potency [5],Potency [6],Potency [7],Potency [8],Potency [9],Potency [10]
CN(C)CCC(c1ccccc1)c1ccccn1 (stereo not given),inactive,inactive,inactive,inactive,inactive,inactive,inactive,,,
O=C(NC1CCOCC1)c1ccc(-c2cc(-c3cn[nH]c3-c3ccccn3)ccn2)cc1,inactive,inactive,inactive,,,inactive,inactive,,,
C[C@]12CCC3c4ccc(O)cc4CCC3C1CCC2=O (stereo not given in full),inactive,inactive,,inactive,inactive,inactive,,inactive,,
O=C1NC(=O)C(c2ccccc2)(c2ccccc2)N1,inactive,inactive,,inactive,inactive,inactive,inactive,inactive,,
Oc1ccc(C2CCN(c3ccnc4ccccc34)CC2)cc1O,7.69 µM (active),inactive,17.2 µM (active),inactive,inactive,,,,16.5 µM (active),2.61 µM (active)
CN(C)CCC=C1c2ccccc2COc2ccc(CC(=O)O)cc21,inactive,inactive,inactive,,inactive,,inactive,,,
Cc1nnc(C(C)C)n1C1C[C@H]2CC[C@@H](C1)N2CC[C@H](NC(=O)C1CCC(F)(F)CC1)c1ccccc1 (stereo not given in full),inactive,inactive,inactive,inactive,inactive,inactive,inactive,,7.37 µM (active),inactive
CC1(C)Cc2c(sc(NC(=S)NC(=O)c3ccccc3)c2C(=O)O)CO1,inactive,inactive,inactive,inactive,inactive,inactive,inactive,,,
Clc1ccc(C(c2ccc(Cl)cc2)n2cc[n+](CC(OCc3ccc(Cl)cc3Cl)c3ccc(Cl)cc3Cl)c2)cc1 (stereo not given),21.7 µM (active),23.5 µM (active),17.2 µM (active),23.5 µM (active),,18.7 µM (active),18.7 µM (active),,,
c1cc(-c2sc(-c3ccncc3)c(-c3ccncc3)c2-c2ccncc2)ccn1,inactive,inactive,inactive,,inactive,inactive,inactive,,,
CCCCCN(C)CCC(O)(P(=O)(O)O)P(=O)(O)O,inactive,inactive,inactive,inactive,inactive,inactive,inactive,,,
C[C@@H](O)[C@H]1C(=O)N2C(C(=O)O)=C(S[C@@H]3CN[C@H](C(=O)N(C)C)C3)[C@H](C)[C@H]12,inactive,inactive,inactive,inactive,inactive,inactive,inactive,,,
COc1ccccc1N1CCN(CCCNc2cc(=O)n(C)c(=O)n2C)CC1,inactive,inactive,inactive,inactive,inactive,inactive,inactive,,,
CC#CCn1c(N2CCC[C@@H](N)C2)nc2c1c(=O)n(Cc1nc(C)c3ccccc3n1)c(=O)n2C,inactive,inactive,inactive,inactive,inactive,,,,,
NCCS,inactive,inactive,inactive,inactive,,inactive,inactive,,,
COC1CCC(N(C(=O)C2CCC(C)CC2)c2cc(C3=CCCCC3)sc2C(=O)O)CC1 (stereo not given),inactive,inactive,inactive,inactive,inactive,inactive,inactive,,,
CCOC(=O)C1=C(N)Oc2ccc(Br)cc2C1C(C#N)C(=O)OCC (stereo not given),inactive,14.8 µM (active),,inactive,inactive,inactive,,29.6 µM (active),,
OC[C@H]1O[C@@H](n2cnc3c2NC=NC[C@@H]3O)C[C@H]1O,inactive,inactive,inactive,inactive,inactive,,inactive,,,1.04 µM (active)
CNC(=O)c1ccccc1Sc1ccc2c(C=Cc3ccccn3)n[nH]c2c1,19.3 µM (active),14.8 µM (active),21.7 µM (active),,inactive,,,,,
O=C1NCC2(CCN(CCc3ccccc3)CC2)O1,inactive,inactive,,inactive,inactive,inactive,inactive,inactive,,
CC(=O)Nc1ccc([C@H](C)C(=O)Nc2ncc(C(C)C)s2)cc1,1.22 µM (active),7.43 µM (active),3.85 µM (active),,,inactive,7.43 µM (active),4.18 µM (active),,2.61 µM (active)
CCN(CC)C(=O)c1ccc(O)c(OC)c1,inactive,inactive,,inactive,inactive,inactive,inactive,inactive,,
NC[C@@H]1O[C@@H](O[C@H]2[C@@H](O)[C@H](O[C@@H]3[C@@H](O)[C@@H](N)C[C@H](N)[C@H]3O[C@H]3O[C@H](CN)[C@@H](O)[C@@H](O)[C@H]3N)O[C@H]2CO)[C@H](N)[C@@H](O)[C@@H]1O,inactive,inactive,,inactive,inactive,inactive,inactive,inactive,,
CC(C)(C)c1cc(C(=O)O)c(NC(=O)Nc2ccc3[nH]ncc3c2)s1,inactive,inactive,inactive,inactive,inactive,,,,,
CC(C)C(=O)Oc1ccc(CO)cc1[C@H](CCN(C(C)C)C(C)C)c1ccccc1,inactive,inactive,,inactive,inactive,inactive,,inactive,,
CCCCCCCCCCCC1=C(O)C(=O)C=C(O)C1=O,0.0432 µM (active),inactive,0.0193 µM (active),,,inactive,4.69 µM (active),,inactive,
O=C1c2ccccc2-[n+]2ccc3c([nH]c4ccccc43)c21,6.85 µM (active),2.35 µM (active),2.17 µM (active),2.96 µM (active),9.35 µM (active),4.18 µM (active),2.96 µM (active),,2.08 µM (active),2.93 µM (active)
C[N+](C)(C)CCCCCC[N+](C)(C)C,inactive,inactive,,inactive,inactive,inactive,inactive,inactive,,

SMILES,Potency [1],Potency [2],Potency [3],Potency [4],Potency [5],Potency [6],Potency [7],Potency [8],Potency [9],Potency [10]
Cc1nc(N)sc1-c1ccnc(Nc2ccc(N3CCOCC3)cc2)n1,24.3 µM (active),16.6 µM (active),,5.9 µM (active),16.6 µM (active),,18.7 µM (active),20.9 µM (active),,
C[C@H](NC(=O)c1sccc1OCc1ccc(Cl)cc1)c1ccccc1,19.3 µM (active),inactive,12.2 µM (active),,,18.7 µM (active),16.6 µM (active),,,
CC(=O)N(C)C1(c2ccccc2)CCN(CCC[C@]2(c3ccc(Cl)c(Cl)c3)CCCN(C(=O)c3ccccc3)C2)CC1,27.3 µM (active),26.4 µM (active),24.3 µM (active),,,,18.7 µM (active),,,
O=C(NCc1ccccc1)c1csc(Nc2ccncn2)n1,19.3 µM (active),23.5 µM (active),,23.5 µM (active),,,9.35 µM (active),29.6 µM (active),,
COc1cc(NC(=O)c2ccc(-c3ccc(Cl)cc3)o2)cc(OC)c1,inactive,inactive,,7.43 µM (active),,7.43 µM (active),7.43 µM (active),,,
COC[C@@H](c1ccc(C(F)(F)F)cc1)N1CCN(C2(C)CCN(C(=O)c3c(C)ncnc3C)CC2)C[C@H]1C,inactive,inactive,,,,inactive,inactive,inactive,,
COc1cc2ncnc(Nc3ccc(F)c(Cl)c3)c2cc1OCCCN1CCOCC1,39.5 µM (active),34 µM (active),,27 µM (active),,inactive,17.1 µM (active),6.79 µM (active) and 23.7 µM (active),38 µM (active),
CO[C@H]1C=CO[C@@]2(C)Oc3c(C)c(O)c4c(O)c(c5c(c4c3C2=O)NC2(CCN(CC(C)C)CC2)N=5)=NC(=O)C(C)=CC=C[C@H](C)[C@H](O)[C@@H](C)[C@@H](O)[C@@H](C)[C@H](OC(C)=O)[C@H]1C,inactive,inactive,,,inactive,inactive,inactive,inactive,,
CC(C(=O)O)c1ccc(-c2ccccc2)c(F)c1 (stereo not given),inactive,inactive,,inactive,,,,,,
COC(=O)N[C@H](C(=O)N1CCC[C@@H]1c1ncc(-c2ccc(-c3ccc(-c4cnc([C@@H]5CCCN5C(=O)[C@@H](NC(=O)OC)C(C)C)[nH]4)cc3)cc2)[nH]1)C(C)C,34.3 µM (active),23.5 µM (active),,,inactive,,,33.2 µM (active),,
COc1ccc2cccc(CCNC(C)=O)c2c1,inactive,inactive,,,inactive,inactive,inactive,inactive,,
COc1ccc(Cc2ccc(NC(N)=O)cc2)cc1-c1cccc(Cl)c1,inactive,inactive,,inactive,inactive,inactive,,,,
CC1CCC(C(=O)N(c2cc(C#CC(C)(C)C)sc2C(=O)O)C2CCC(O)CC2)CC1 (stereo not given),inactive,inactive,,inactive,inactive,,,,,
OC[C@H]1O[C@@H](Oc2cc(O)cc(C=Cc3ccc(O)cc3)c2)[C@H](O)[C@@H](O)[C@H]1O,inactive,inactive,,inactive,inactive,inactive,inactive,,,
COc1cc(O)c2c(c1)C(=O)c1cc(C)cc(O)c1C2=O,inactive,,inactive,inactive,,,,inactive,,
Cc1ccccc1C(C(=O)NC1CCCCC1)N(C(=O)Cn1ccnc1C)c1cccc(F)c1 (stereo not given),inactive,inactive,,inactive,inactive,inactive,,,,
COc1ccc(C2CC(c3ccccc3)=NN2c2ccc(S(N)(=O)=O)cc2)cc1 (stereo not given),21.7 µM (active),inactive,,inactive,inactive,,inactive,,,
Cn1c(N2CCCCS2(=O)=O)nc(C(=O)NCc2ccc(F)cc2)c(O)c1=O,inactive,inactive,,inactive,inactive,inactive,inactive,,,
CC(C)OC(=O)CCCC=CC[C@@H]1[C@H](C=C[C@@H](O)COc2cccc(C(F)(F)F)c2)[C@H](O)C[C@@H]1O,19.3 µM (active),,24.3 µM (active),inactive,inactive,,,33.2 µM (active),,
O=c1cc(-c2cccc3c2Sc2ccccc2S3)oc(N2CCOCC2)c1,inactive,inactive,,,inactive,inactive,,,,
CCC(CC)[C@H](NC(C)=O)[C@@H]1[C@H](O)[C@@H](C(=O)O)C[C@@H]1N=C(N)N,inactive,inactive,,inactive,inactive,inactive,inactive,,,
CCC(=O)O[C@]1(C(=O)CO)CC[C@H]2[C@@H]3CCC4=CC(=O)CC[C@]4(C)[C@@H]3CC[C@@]21C,inactive,inactive,,inactive,,inactive,inactive,,,
COc1cc2c(cc1OC)CN(CCc1ccc(NC(=O)c3cc(OC)c(OC)cc3NC(=O)c3cnc4ccccc4c3)cc1)CC2,inactive,inactive,,inactive,inactive,inactive,,,,
CO[C@H]1C=CC=C(C)C(=O)NC2=CC(=O)C(NCCN(C)C)=C(C[C@@H](C)C[C@H](OC)[C@@H](O)[C@@H](C)C=C(C)[C@@H]1OC(N)=O)C2=O,4.85 µM (active),0.132 µM (active),,,,5.9 µM (active),0.59 µM (active),0.0526 µM (active),,16.5 µM (active)
NC(=O)c1ccc2nc(-c3ccc(Oc4ccc(Cl)cc4)cc3)[nH]c2c1,2.43 µM (active),inactive,,inactive,inactive,inactive,inactive,,,
Nc1ncnc2ccccc12,inactive,inactive,,,,inactive,23.5 µM (active),inactive,,
COc1ccc2c3c1OC1C[C@@H](O)C=C[C@@]31CCN(C)C2 (stereo not given in full),inactive,inactive,,inactive,inactive,,inactive,,,
